PubChem BioAssay (NCATS)
Results filed as inconclusive are left out. The source made the active and inactive calls. Calls follow the shape of the dose curve; as a rule, active = well fitted curve in the direction sought with a large enough effect; inconclusive = small, poorly fitted or top-dose-only effect, or another doubt; inactive = no such curve, though single readings can be large; an effect the other way counts as inactive or inconclusive.

Columns and labels:
[1] = system: CRL-7250; test: Cytotoxic Profiling of Annotated Libraries Using Quantitative High-Throughput Screening (AID 1296008); settings: Five cell lines viability, CellTiter-Glo ATP luminescence, 48-72 h; max response: active compounds read low; also: nearly all actives have a fitted effect of over 60% in size; as to max response: % is scaled to controls: 0 for no effect and ±100 for the full control effect
Method in brief: (§1)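 Cells exposed to compounds for 48 or 72 hr at 37 degrees Celsius. Viability read as ATP-coupled luminescence with CellTiter-Glo after 10 min at room temperature.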

[2] = system: HEK293; test: as above; settings: Five cell lines viability, CellTiter-Glo ATP luminescence, 48-72 h; max response: active compounds read low
Method in brief: as §1

[3] = system: HaCat; test: as above; settings: Five cell lines viability, CellTiter-Glo ATP luminescence, 48-72 h; max response: active compounds read low
Method in brief: as §1

[4] = system: KB-3-1; test: as above; settings: Five cell lines viability, CellTiter-Glo ATP luminescence, 48-72 h; max response: active compounds read low
Method in brief: as §1

[5] = system: NIH3T3; test: as above; settings: Five cell lines viability, CellTiter-Glo ATP luminescence, 48-72 h; max response: active compounds read low
Method in brief: as §1

[6] = system: HACAT; test: qHTS assay to identify novel small-molecules to repurpose for Merkel cell carcinoma treatment (AID 1296009); settings: MCC and control cell lines, CellTiter-Glo viability, 72 h; at 44.8 µM (top of the series) unless noted; also: nearly all actives have a fitted effect of over 60% in size
Method in brief: (§2)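 Dose-response viability screen; 72 hr exposure at 37 degree celsius; CellTiter-Glo added, 10 min room temperature, luminescence read; RLUs scaled between no-cell and DMSO wells.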

[7] = system: HEK293T; test: as above; settings: MCC and control cell lines, CellTiter-Glo viability, 72 h; series mostly up to 44.8 µM
Method in brief: as §2

[8] = system: NIH3T3; test: as above; settings: MCC and control cell lines, CellTiter-Glo viability, 72 h; at 44.8 µM (top of the series) unless noted
Method in brief: as §2

[9] = system: C33A; test: Primary qHTS to identify gynecologic anti-cancer compounds using libraries of approved drugs and bioactive compounds (AID 1345084); settings: Gynecologic cancer cell panel viability, ATPlite luminescence, 48 h; series mostly up to 57.5 µM; also: % is scaled to controls: 0 for no effect and ±100 for the full control effect; nearly all actives have a fitted effect of over 55% in size
Method in brief: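 Cell viability after 48 h drug treatment, ATPlite luminescence readout; five doses.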

C=C(C(=O)O)[C@@H]1CC=C2CCC[C@H](C)[C@@]2(C)C1
inactive: max response [1] -11.2% | outcome [2] | outcome [3] | max response [4] 4.53% | outcome [5] | outcome [6] | Potency [7] | outcome [8] | Potency [9]

COC(=O)C1=C[C@@H](O)[C@@H](O)[C@H](O[C@@H]2O[C@H](COC(=O)/C=C/c3ccccc3)[C@@H](O)[C@H](O)[C@H]2O)C1
inactive: outcome [1] | outcome [2] | outcome [3] | max response [4] 3.55% | outcome [5] | outcome [6] inactive [at 17.4 µM] | Potency [7] | outcome [8] inactive [at 17.4 µM] | Potency [9]

C=C1C[C@]23C[C@H]1CC[C@H]2[C@@]12C=C[C@H](O)[C@@](C)(C(=O)O1)[C@H]2[C@@H]3C(=O)O
inactive: max response [1] -5.97% | outcome [2] | outcome [3] | outcome [4] | outcome [5] | outcome [6] | Potency [7] | outcome [8] | Potency [9]

CC1(C(=O)O)CCCC2(C)C1CCC13CC(CCC21)C1(CO)OC31 (centres undefined)
inactive: max response [1] -3.21% | outcome [2] | outcome [3] | max response [4] 2.68% | outcome [5] | outcome [6] | Potency [7] | outcome [8] | Potency [9]

C=CC(C)(CC/C=C(\C)CC/C=C(\C)CC(O)/C=C(\C)C(=O)O)O[C@@H]1O[C@H](CO)[C@@H](O)[C@H](O)[C@H]1O[C@@H]1O[C@H](CO)[C@@H](O)[C@H](O)[C@H]1O (some centres undefined)
inactive: outcome [1] | outcome [2] | outcome [3] | max response [4] 5.27% | outcome [5] | outcome [6] inactive [at 17.4 µM] | Potency [7] | outcome [8] inactive [at 17.4 µM] | Potency [9]

C=C1C[C@@]23CC[C@@H]4[C@](C)(C(=O)O)CCC[C@@]4(C)C2=CC[C@H]1C3
inactive: max response [1] -8.72% | outcome [2] | outcome [3] | max response [4] 4.16% | outcome [5] | outcome [6] | Potency [7] | outcome [8] | Potency [9]

C=C1CCC[C@]2(C)C[C@]3(O)OC(=O)C(C)=C3C[C@@H]12
inactive: outcome [1] | outcome [2] | outcome [3] | outcome [4] | outcome [5] | outcome [6] | Potency [7] | outcome [8] | Potency [9]

C[C@]12CC[C@@H]3c4ccc(O[C@@H]5O[C@H](C(=O)O)[C@@H](O)[C@H](O)[C@H]5O)cc4CC[C@H]3[C@@H]1CCC2=O
inactive: max response [1] -0.486% | outcome [2] | outcome [3] | outcome [4] | outcome [5] | outcome [6] | Potency [7] | outcome [8] | Potency [9]

O=C(O)C[C@H]1CCC(=O)[C@@H]1C/C=C\CCOC1OC(CO)C(O)C(O)C1O (some centres undefined)
inactive: max response [1] -7.42% | outcome [2] | outcome [3] | max response [4] 1.25% | outcome [5] | outcome [6] | Potency [7] | outcome [8] | Potency [9]

CC1(C)CC2C(O)C3=C(CC(C)(O)C2C1)C(=O)OC3O (centres undefined)
inactive: max response [1] -0.0685% | outcome [2] | outcome [3] | max response [4] 5.32% | outcome [5] | outcome [6] | Potency [7] | outcome [8] | Potency [9]

CC1CCC2(O1)C(C)(C)CC(O[C@@H]1O[C@H](CO[C@@H]3OC[C@](O)(CO)[C@H]3O)[C@@H](O)[C@H](O)[C@H]1O)CC2(C)O (some centres undefined)
inactive: max response [1] -0.207% | outcome [2] | outcome [3] | outcome [4] | outcome [5] | outcome [6] inactive [at 17.4 µM] | Potency [7] | outcome [8] inactive [at 17.4 µM] | Potency [9]

O=C(O)CCc1cccc(O[C@@H]2O[C@H](CO)[C@@H](O)[C@H](O)[C@H]2O)c1O
inactive: outcome [1] | outcome [2] | outcome [3] | outcome [4] | outcome [5] | outcome [6] | Potency [7] | outcome [8] | Potency [9]

CC(C)(C)c1cc(CN2CCN(CC(O)c3ccc(Cl)cc3)CC2)cc(C(C)(C)C)c1O (centres undefined)
inactive: max response [1] -1.02% | outcome [2] | outcome [3] | max response [4] -8.12% | outcome [5] | outcome [6] | Potency [7] | outcome [8] | Potency [9]

CC1(C)CCCC2(C)C3=C(C(=O)OC3O)C(O)CC12 (centres undefined)
inactive: max response [1] -10.8% | outcome [2] | outcome [3] | max response [4] 2.72% | outcome [5] | outcome [6] | Potency [7] | outcome [8] | Potency [9]

C=C1C(=O)OC2CC(C)=C(C(C)CCCO[C@@H]3O[C@H](CO)[C@@H](O)[C@H](O)[C@H]3O)C(O)C12 (some centres undefined)
inactive: max response [1] -0.682% | outcome [2] | outcome [3] | outcome [4] | outcome [5] | outcome [6] inactive [at 17.4 µM] | Potency [7] | outcome [8] inactive [at 17.4 µM] | Potency [9]

CC(C)C1=CCC(C)(O)C(OC2OC(CO)C(O)C(O)C2O)C1 (centres undefined)
inactive: max response [1] -1.73% | outcome [2] | outcome [3] | outcome [4] | outcome [5] | outcome [6] | Potency [7] | outcome [8] | Potency [9]
